# Test results reported in PubChem BioAssay (Tox21).
# Results filed as inconclusive are left out. Entries that show only a call come without a potency. Activity calls are given as the source filed them. Calls follow the shape of the full dose curve.
# Assay: qHTS assay for small molecules that induce genotoxicity in human embryonic kidney cells expressing luciferase-tagged ATAD5 - cell viability (AID 651634); also: nearly all actives have a fitted effect of over 25% in size
# Settings: HEK293T ATAD5-luc cells viability, CellTiter-Fluor, 15.5 h; series mostly up to 83.3 µM
# From the text: National Center for Advancing Translational Sciences [NCATS]
# NIH Chemical Genomics Center [NCGC]
# U.S. Environmental Protection Agency [EPA]
# National Institutes of Environmental Health Sciences [NIEHS]
# National Toxicology Program [NTP]
# U.S. Food and Drug Administration [FDA]
# Enhanced Level of Genome Instability Gene 1 (ELG1; human ATAD5) protein levels increase in response to various types of DNA damage. Using a luciferase reporter-gene tagged with ElG1, a cell-based assay [developed by Kyungjae Myung, NHGRI, NIH] was used to measure the induction of ATAD5 in human embryonic kidney cells (HEK293T). So, increase in luciferase activity can be used to identify the compounds that cause genetic stress. In addition to genotoxicity, these cells were also used to test for cytotoxicity by measuring the protease activity within live cells.
# Tox21 Assay Protocol Summary:
# For cytotoxicity screening, 2,000 cells in 5 uL/well were dispensed into white, solid-bottom 1536-well plates using a Multidrop Combi (Thermo Scientific) dispenser. Following transfer of 23 nL compound or DMSO vehicle by a pin tool, the plates were incubated 15.5 hr at 37C and 5% CO2. 1 ul CellTiter-Fluor reagent (Promega, Madison, WI) was then added to each plate and following 30 min incubation at 37C, fluorescence intensity was quantified on a ViewLux CCD-based plate reader.
# Potency is read from the fitted curve at half-maximal effect.
row,SMILES,Potency
1,C[N+](C)=CCl,inactive
2,COC(=O)COc1ccc(Cl)cc1Cl,inactive
3,CC(C)COP(=O)(OCC(C)C)OCC(C)C,inactive
4,O=C(CCCN1CCC(n2c(=O)[nH]c3ccccc32)CC1)c1ccc(F)cc1,inactive
5,CNC(=O)O/N=C(\C)SC,inactive
6,CC(C)(C)C(=O)C(Oc1ccc(Cl)cc1)n1cncn1 (stereo not given),inactive
7,CCCSC(=O)Cl,inactive
8,OCCBr,inactive
9,CC1(C)C(=O)NC(=O)NC1=O,inactive
10,Nc1cc(Cl)ccc1O,23.5 µM (active)
11,OC(c1ccc(F)cc1)(c1cncnc1)c1ccccc1Cl (stereo not given),inactive
12,Cc1cccc(C#N)c1,inactive
13,CC(C)CC#N,inactive
14,c1cc2c(c(N3CCNCC3)c1)OCCO2,inactive
15,CC(CC(C#N)(c1ccccc1)c1ccccc1)N(C)C (stereo not given),inactive
16,CS(=O)(=O)c1cc(C(F)(F)F)ccc1C(=O)c1cnoc1C1CC1,inactive
17,CCN(CC)C(=O)[C@@H]1C=C2c3cccc4[nH]cc(c34)C[C@H]2N(C)C1,inactive
18,O=[N+]([O-])c1cccc(O)c1,inactive
19,O=[N+]([O-])c1ccc(CBr)cc1,inactive
20,CC(C)(C)OC(=O)c1ncn2c1[C@@H]1CCCN1C(=O)c1c(Br)cccc1-2,inactive

row,SMILES,Potency
1,COc1ccc(C(=O)N2CCCC2=O)cc1,inactive
2,CNC(=O)Oc1cccc(C(C)C)c1,inactive
3,COc1cccc(C(=O)NN(C(=O)c2cc(C)cc(C)c2)C(C)(C)C)c1C,inactive
4,CC(C)CC(N(C)C)C1(c2ccc(Cl)cc2)CCC1 (stereo not given),inactive
5,CC(Oc1ccc(Oc2ncc(C(F)(F)F)cc2Cl)cc1)C(=O)O (stereo not given),inactive
6,CCCCC(=O)Cl,inactive
7,COc1cc(OC)nc(Oc2cccc(Oc3nc(OC)cc(OC)n3)c2C(=O)O)n1,inactive
8,Nc1n[nH]c(N)n1,inactive
9,CC1=NNC(=O)N(/N=C/c2cccnc2)C1,inactive
10,CCN(CC)CCOC(=O)C(C)(c1ccccc1)c1ccccc1,inactive
11,O=C1CN=C(c2ccccc2)c2cc([N+](=O)[O-])ccc2N1,inactive
12,O=C(O)C(Br)CBr (stereo not given),inactive
13,CNCC(=O)c1ccc(O)c(O)c1,inactive
14,OC(c1ccccc1)(c1ccccc1)C1CCNCC1,inactive
15,COCC(=O)N(c1c(C)cccc1C)N1CCOC1=O,inactive
16,c1coc(-c2nc3ccccc3[nH]2)c1,inactive
17,CCCSC(=O)N(CCC)CCC,inactive
18,CC(COc1ccc(Oc2ccccc2)cc1)Oc1ccccn1 (stereo not given),inactive
19,Cc1ncc2n1-c1ccc(Cl)cc1C(c1ccccc1F)=NC2,inactive
20,C[C@@H]1CN(C2CCC(C#N)(c3ccc(F)cc3)CC2)CC[C@]1(C(=O)O)c1ccccc1 (stereo not given in full),inactive
